The list shows a part of the results. Records with an inconclusive call do not appear. The source made the active and inactive calls. The call rests on the fitted dose curve; in most records, active means well fitted inhibition curve with a large enough effect; inconclusive means small, poorly fitted or top-dose-only effect, or another doubt; inactive means no such curve, though single readings can be large or run the other way.
target: Vitamin D3 receptor (Homo sapiens) (UniProt P11473); test: qHTS for Inhibitors of the vitamin D receptor (VDR): Hit Validation in Primary Screen (AID 602199); conditions: VDR-coactivator inhibition assay, qHTS confirmation
Sequence (P11473 whole entry, looked up): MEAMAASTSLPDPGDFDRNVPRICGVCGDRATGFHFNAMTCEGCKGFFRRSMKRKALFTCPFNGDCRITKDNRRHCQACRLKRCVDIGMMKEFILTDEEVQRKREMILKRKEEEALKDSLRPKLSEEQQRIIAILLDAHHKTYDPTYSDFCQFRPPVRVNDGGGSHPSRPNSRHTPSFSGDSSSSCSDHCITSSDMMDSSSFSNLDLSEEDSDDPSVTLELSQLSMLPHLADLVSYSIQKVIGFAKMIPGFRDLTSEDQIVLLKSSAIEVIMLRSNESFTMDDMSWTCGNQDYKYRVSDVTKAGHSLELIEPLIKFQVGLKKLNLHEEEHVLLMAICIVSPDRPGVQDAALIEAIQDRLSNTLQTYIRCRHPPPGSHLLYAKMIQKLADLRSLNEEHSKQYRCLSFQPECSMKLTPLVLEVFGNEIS
Excerpt: The vitamin D receptor (VDR) is a ligand-activated transcription factor and is partially responsible for the regulation of the endocrine system. This includes the transcriptional regulation of genes involved in the production of the parathyroid hormone (PTH) and the regulation of the blood calcium level. High levels of PHT can cause hypercalcemia in the case of primary and tertiary hyperparathyroidism. The VDR-mediated gene regulation, activated by its ligand 1,25-dihydroxyvitamin D3 (1,25-(OH)2D3), is governed by the recruitment of coactivators. Our hypothesis is that small molecules, with the ability to inhibit the interaction between VDR and certain coactivators, are able to selectively modulate VDR-mediated transcription. Our long term objective is the application these VDR-coactivator inhibitors to study the role of VDR-coactivator binding for specific VDR regulated genes. Ultimately, these molecules can be developed into new treatments for hypercalcemic hyperparathyroidism. No small molecule or non-peptide inhibitors are known for the VDR-coactivator interaction.
In a collaboration between the University of Wisconsin, Milwaukee and the NIH Chemical Genomics Center (NCGC) a HTS-compatible enzymatic assay was developed. The assay uses fluorescence polarization as its read-out to measure the inhibition between VDR and coregulator peptide SRC2-3 exerted by small molecules. This assay was used to screen the NIH Molecular Libraries Small Molecule Repository (MLSMR).
NIH Chemical Genomics Center [NCGC]
NIH Molecular Libraries Probe Centers Network [MLPCN]
Assay Submitter (PI): Alexander Arnold, University of Wilwaukee
Four microliter of either 800nM VDR, 5uM LG19078, and […]nM SRC2-3 Alexa 647 (all final concentrations) in columns 1, 2, and 5 to 48 or […]nM SRC2-3 Alexa 647 in columns 3 and 4 are dispensed into black medium-binding solid bottom Greiner plates. Both solutions are kept at 4 deg C and protected from light and dispensed using a Kalypsys dispenser. Then 23nl of compounds and controls are added with Kalypsys pintool. The control is 26.5mM CBT358 (final concentration of 151uM) and the compounds' final range in concentration is 457nM - 114uM. Plate is centrifuged at 1000 RPM for 15 seconds to remove any residual bubbles. The plate is then incubate at ambient room temperature for 2 hours. It is then read on the Envision for a fluorescent polarization read-out (Ex 620 nm/Em 688 nm)
Potency means the concentration at half of the fitted maximal effect.

Potency, active:
O=C(/C=C/c1ccc(Cl)cc1Cl)c1cccnc1 9.47 µM
C=CCOc1ccc(/C=C2/C(=O)ON=C2C)cc1OCC 10.6 µM
Cc1cccc(Oc2c([N+](=O)[O-])c(=O)n(C)c3ccccc23)c1 21.2 µM
Cc1nc(-c2ccccc2)sc1C(=O)/C=C/c1ccccc1 16.8 µM
O=c1[nH]c2ccccc2n2c(-c3ccccc3)nnc12 9.47 µM
CC(=O)N(C1=C(Cl)C(=O)c2ccccc2C1=O)c1ccc(C(=O)O)cc1 7.94 µM
COC(=O)c1sc(-c2ccc(C(C)(C)C)cc2)cc1NC(=O)/C=C/C(=O)O 11.9 µM
O=C(Nc1ccccc1)c1nnsc1S(=O)(=O)c1ccc(Cl)cc1 16.8 µM
CCOc1ccc(N(Cc2ccccc2)C(=O)c2nc(S(C)(=O)=O)ncc2Cl)cc1 4.47 µM
CCOC(=O)c1sc(=S)n2c1[nH]c(=O)c1ccc(C(=O)OC)cc12 7.94 µM
O=[N+]([O-])/C=C/c1ccc2c(ccn2Cc2ccccc2)c1 6.7 µM
O=C(Nc1nc(-c2ccncc2)cs1)C1COc2ccccc2O1 (stereo not given) 2.82 µM
Cc1cccc(CS(=O)(=O)c2ncc(Cl)c(C(=O)Nc3ccc(F)cc3)n2)c1 3.36 µM
O=c1[nH]c(/C=C\c2cccc(C(F)(F)F)c2)nc(O)c1[N+](=O)[O-] 18.9 µM
O=c1cc(CO)oc(C(Nc2cccc(C(F)(F)F)c2)c2ccccn2)c1O (stereo not given) 16.8 µM
c1ccc2c(C[n+]3csc4ccccc43)cccc2c1 5.62 µM
CSc1nnc(NC(=O)c2nc(S(=O)(=O)Cc3ccc(C)cc3)ncc2Cl)s1 7.52 µM
CC1CCN(C(=S)c2ccc(-c3ccc(Cl)cc3Cl)o2)CC1 21.2 µM
CC(=O)N1CC[n+]2c(-c3ccc([N+](=O)[O-])cc3)csc21 10 µM
O=C(CCN1CCc2ccccc2C(O)(c2ccccc2)C1)c1ccc2c(c1)OCCO2 (stereo not given) 10.6 µM
Cc1cc(C)nc(S/C=C/C(=O)c2ccccc2)n1 3.55 µM
COc1ccc(CS(=O)/C(Cl)=C(/Cl)C(=O)Nc2ccc(OC)nc2)cc1 (stereo not given) 5.97 µM
Cc1ccc(-c2nc3ccccn3c2Nc2c(C)cccc2C)o1 17.8 µM
CCOC(=O)N1CCN(C(c2cccnc2)c2ccc3cccnc3c2O)CC1 (stereo not given) 7.52 µM
CN(C)N=Nc1ccc2nc[nH]c2c1 10.6 µM
O=C(/C=C/c1ccccc1)c1ccccc1O 23.8 µM
O=C1C=C(c2ccc(Cl)cc2)C(=O)N1Nc1ccccc1 2.99 µM
COC(=O)/C=C\C(=O)Nc1cccc([N+](=O)[O-])c1 5.32 µM
CCOC(=O)c1sc(NC(=O)CSc2nc(C)cc(C(F)(F)F)n2)c(C#N)c1C 11.9 µM
COc1ccc(OCc2nnc3n2N=C(c2ccccc2)C(CC(=O)O)S3)cc1 (stereo not given) 1.58 µM
CCCCS(=O)(=O)c1oc(-c2cccs2)nc1S(=O)(=O)c1ccccc1 2.24 µM
O=[N+]([O-])c1c(NCCO)cc(Sc2nc3ccccc3s2)c2nonc12 3.36 µM
Cc1ccc(O)c(NC(=O)CCS(=O)(=O)c2nc(-c3ccc4c(c3)OCO4)cc(C(F)(F)F)n2)c1 14.1 µM
O=C(/C=C/c1ccc(Cl)c([N+](=O)[O-])c1)c1cccnc1 2.51 µM
C[C@@H](NC(=O)OC(C)(C)C)c1nnc(S(=O)(=O)Cc2ccccc2)o1 11.2 µM

Source: PubChem BioAssay (NCATS)
